PubChem BioAssay (NCATS)
Results filed as inconclusive are left out. A call without a number means that no potency is given here. Activity calls are given as the source filed them. The call rests on the fitted dose curve; in most records, active means well fitted curve in the direction sought with a large enough effect; inconclusive means small, poorly fitted or top-dose-only effect, or another doubt; inactive means no such curve, though single readings can be large; an effect the other way counts as inactive or inconclusive.

Test system: not listed separately
Assay: qHTS to identify inhibitors of the type 1 interferon - major histocompatibility complex class I in skeletal muscle: primary screen against the NCATS Mechanism Interrogation Plate v5.0 (MIPE) Libary (AID 1347411); further: nearly all actives have a fitted effect of over 65% in size; further: potency means the concentration at half of the fitted maximal effect
Conditions: iHSKM cells + IFN-b, HiBiT-tagged MHC-I luminescence, 24 h; series mostly up to 45.8 µM
In short: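 Luminescence from HiBiT-tagged endogenous HLA-B*08:01 served as the MHC class I read-out. CRISPR-engineered C25cl48 human myoblasts received 4.0 ng/ml IFN-beta plus compound for 24 hrs, with an 11-point, 1:3 series topping at 46 uM final.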

| Compound | Potency |
| --- | --- |
| COc1ccc(C(=O)CC2(O)C(=O)Nc3c(Cl)ccc(Cl)c32)cc1 (centres undefined) | inactive |
| COC(=O)c1ccc2c(C(=Nc3ccc(N(C)C(=O)CN4CCN(C)CC4)cc3)c3ccccc3)c(O)[nH]c2c1 | 16.5 µM (active) |
| O=C(c1cncc(Br)c1)N1CCC(N2CCCC2)CC1 | inactive |
| COc1ccc(OC)c(-c2nnc3ccc(-c4ccc(OC)c(O[C@@H]5CCOC5)c4)nn23)c1 | inactive |
| CCN1CCN(Cc2ccc(-c3cc4c(N[C@H](C)c5ccccc5)ncnc4[nH]3)cc2)CC1 | 18.6 µM (active) |
| Cc1nc(Nc2n[nH]c3c2CN(C(=O)N[C@H](CN(C)C)c2ccccc2)C3(C)C)c2sccc2n1 | 0.0523 µM (active) |
| C#Cc1cccc(Nc2ncnc3cc(OC)c(OCCCCCCC(=O)NO)cc23)c1 | 1.65 µM (active) |
| CC(C)Nc1cc(C(F)(F)F)cc2nc(NC(=O)c3cccnc3)nn12 | inactive |
| Cc1ccc(C(N)=O)cc1Nc1nccc(-c2cn(C(C)C)c3cnccc23)n1 | 8.29 µM (active) |
| COc1ccc(-n2nc(C(N)=O)c3c2C(=O)N(c2ccc(N4CCCCC4=O)cc2)CC3)cc1 | inactive |
| CCN(CC)CCCCNc1ncc2cc(-c3cc(OC)cc(OC)c3)c(NC(=O)NC(C)(C)C)nc2n1 | 29.4 µM (active) |
| Cc1cc(Nc2ncnc3ccc(-c4ccc(CNCCS(C)(=O)=O)o4)cc23)ccc1Oc1ccn2ncnc2c1 | inactive |

Target: Calcium and integrin-binding protein 1 (Homo sapiens) (UniProt Q99828)
Assay: Confirmatory qHTS for Identification of Calcium Integrin Binding Protein 1 (CIB1) Competitor (AID 1508617); further: nearly all actives have a fitted effect of over 65% in size; further: potency means the concentration at half of the fitted maximal effect
Conditions: CIB1 binding competition assay, biochemical qHTS; series mostly up to 114 µM
In short: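 Compounds at up to 114 uM final met 1 uM GST-tagged CIB1 for 15 min at room temperature (HEPES pH 7.4, 5 mM CaCl2). FITC-labelled alphaIIb peptide, 100 nM, added; polarization read after 15 min more.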

Sequence of Calcium and integrin-binding protein 1 (Homo sapiens) (Q99828 whole entry, looked up): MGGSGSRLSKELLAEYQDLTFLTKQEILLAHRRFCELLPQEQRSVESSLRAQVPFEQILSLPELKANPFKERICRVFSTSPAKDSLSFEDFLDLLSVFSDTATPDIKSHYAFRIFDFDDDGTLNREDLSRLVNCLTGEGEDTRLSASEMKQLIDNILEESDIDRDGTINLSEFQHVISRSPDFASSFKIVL

| Compound | Potency |
| --- | --- |
| CC(C)(O)CCc1ccc(OCc2cc(-c3cccc(OC(F)F)c3)c3ncccc3c2)cc1 | inactive |
| OCc1ccc(-c2ccc(-c3ccc(CO)s3)o2)s1 | inactive |
| Cn1cc(-c2[nH]c3cc(NC(=O)[C@H](N)C4CCCCC4)cc4c3c2C=NNC4=O)cn1 | 50.1 µM (active) |

Target: Calcium and integrin-binding protein 1 (Homo sapiens) (UniProt Q99828)
Assay: Primary qHTS for Identification of Calcium Integrin Binding Protein 1 (CIB1) Competitor (AID 1508620);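 further: GST tagged CIB1 binding a fluorescein labelled alphaIIb integrin peptide tracer; top concentration of the series differs between compounds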
Conditions: CIB1-GST / FITC-alphaIIb peptide fluorescence polarization; series mostly up to 57.7 µM
In short: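 CIB1-GST (1 uM final) and compound incubated 15 min at room temperature before adding FITC-alphaIIb peptide tracer (100 nM final). Competition for binding read by fluorescence polarization (ex 480, em 540) after another 15 min at room temperature.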

| Compound | outcome |
| --- | --- |
| Cc1cn2c(-c3cn[nH]c3)cnc2c(Nc2ccc(C(=O)N3CCNCC3)cc2F)n1 | inactive |
| CCCCCN(CCC12CC3CC(CC(C3)C1)C2)C(=O)NCCCc1ccncc1 | inactive |
| COc1c(OCCCN2CCOCC2)ccc2c3n(c(=NC(=O)c4cnc(N)nc4)nc12)CCN3 | inactive |
| COc1cc2c(Oc3ccc(-c4cnc(Nc5ccc(F)cc5)n(C)c4=O)cc3F)ccnc2cc1OCCCN1CCOCC1 | inactive |
| CN(C1CCc2c(c3ccccc3n2CC(=O)O)C1)S(=O)(=O)c1ccc(F)cc1 (centres undefined) | inactive |
| CC(=O)c1c(C)c2cnc(Nc3ccc(N4CCNCC4)cn3)nc2n(C2CCCC2)c1=O | inactive |
| COc1ccc(C(=O)CC2(O)C(=O)Nc3c(Cl)ccc(Cl)c32)cc1 (centres undefined) | inactive |
| Cc1cnc(-c2cnc(NCCNc3ccc(C#N)cn3)nc2-c2ccc(Cl)cc2Cl)[nH]1 | inactive |
| Cc1nc(N)ncc1-c1nc(N2CCOCC2)c2sc(C(C)(C)O)cc2n1 | inactive |
| COC(=O)c1ccc2c(C(=Nc3ccc(N(C)C(=O)CN4CCN(C)CC4)cc3)c3ccccc3)c(O)[nH]c2c1 | inactive |
| O=C(c1cncc(Br)c1)N1CCC(N2CCCC2)CC1 | inactive |
| CC(C)CC(=O)Nc1n[nH]c2c1CN(C(=O)C1CCN(C)CC1)C2(C)C | inactive |
| COc1cc2c(Nc3ccc(NC(=O)c4ccccc4)cc3)ncnc2cc1OCCCN1CCOCC1 | inactive |
| Nc1nccc(Oc2ccc(NC(=O)c3c[nH]cc(-c4ccc(F)cc4)c3=O)cc2F)c1Cl | inactive |
| CS(=O)(=O)c1ccc(-c2cnc(N)c(C(=O)Nc3ccccc3)n2)cc1 | inactive |
| COc1ccc(OC)c(-c2nnc3ccc(-c4ccc(OC)c(O[C@@H]5CCOC5)c4)nn23)c1 | inactive |
| CC1(O)CC(c2nc(-c3ccc4ccc(-c5ccccc5)nc4c3)c3c(N)nccn23)C1 (centres undefined) | inactive |

| Compound | outcome |
| --- | --- |
| OCc1ccc(-c2ccc(-c3ccc(CO)s3)o2)s1 | inactive |
| O=C(CCCCCCNC(=O)c1cnc(N(c2ccccc2)c2ccccc2)nc1)NO | inactive |
| Cc1c(Cn2c(C)nc3c(C(=O)O)cc(N4CCOCC4)cc32)cccc1C(F)(F)F | inactive |
| CCN1CCN(Cc2ccc(-c3cc4c(N[C@H](C)c5ccccc5)ncnc4[nH]3)cc2)CC1 | inactive |
| Cc1nc(Nc2n[nH]c3c2CN(C(=O)N[C@H](CN(C)C)c2ccccc2)C3(C)C)c2sccc2n1 | inactive |
| O=C(Nc1nc2cccc(-c3ccc(CN4CCS(=O)(=O)CC4)cc3)n2n1)C1CC1 | inactive |
| C#Cc1cccc(Nc2ncnc3cc(OC)c(OCCCCCCC(=O)NO)cc23)c1 | inactive |
| CC(C)Nc1cc(C(F)(F)F)cc2nc(NC(=O)c3cccnc3)nn12 | inactive |
| O=C(Nc1ncc(-c2cc(C(F)F)nn2-c2c(Cl)cccc2Cl)s1)C1CC1 | inactive |
| Cc1ccc(C(N)=O)cc1Nc1nccc(-c2cn(C(C)C)c3cnccc23)n1 | inactive |
| Cn1c2ccccc2c2c3c(c4c5ccccc5n(CCC#N)c4c21)CNC3=O | inactive |
| Cn1cc(-c2ccncc2)c(-c2ccc(OCc3ccc4ccccc4n3)cc2)n1 | inactive |
| COc1ccc(-n2nc(C(N)=O)c3c2C(=O)N(c2ccc(N4CCCCC4=O)cc2)CC3)cc1 | inactive |
| CCN(CC)CCCCNc1ncc2cc(-c3cc(OC)cc(OC)c3)c(NC(=O)NC(C)(C)C)nc2n1 | inactive |
| Cc1cc(Nc2ncnc3ccc(-c4ccc(CNCCS(C)(=O)=O)o4)cc23)ccc1Oc1ccn2ncnc2c1 | inactive |
| CCOc1ccccc1OCCNC(C)Cc1ccc(OC)c(S(N)(=O)=O)c1 (centres undefined) | inactive |
| COc1cc(C)c(Sc2cnc(NC(=O)c3ccc(CNC(C)C(C)C)cc3)s2)cc1C(=O)N1CCN(C(C)=O)CC1 (centres undefined) | inactive |
